About 2,000 (36%) of roughly 5,500 compounds were called active. Not shown: some 18% with an inconclusive outcome. Cut-off read from the data, not from the text of the source: active = normalized growth mostly below about 0.91 (no sharp cut-off); inconclusive = no clear call, values can overlap the other calls; inactive = mostly above about 0.92. The list shows a part of the results.
Assay: chemical genetic growth profiling, strain panel (AID 1159580);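 note: tested at 20 µM; growth read once vehicle control cultures reached saturation at 30 °C; 1 = growth at the plate median or of vehicle wells; lower values mean less growth of the strain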
Conditions: growth OD

Measured: normalized growth

CC(=O)Nc1ccc(O)cc1
inactive: S. cerevisiae deletion strains, locus YJR075W, strain HOC1, stronger effect = lower value 1.06 | S. cerevisiae deletion strains, locus YKL009W, strain mrt4, stronger effect = lower value 0.952 | S. cerevisiae deletion strains, locus YKL085W, strain MDH1 (second series), stronger effect = lower value 0.943 | S. cerevisiae deletion strains, locus YKL085W, strain MDH1, stronger effect = lower value 0.943 | S. cerevisiae deletion strains, locus YKL160W, strain elf1, stronger effect = lower value 1.01 | S. cerevisiae deletion strains, locus YKR001C, strain vps1, stronger effect = lower value 0.982 | S. cerevisiae deletion strains, locus YKR026C, strain gcn3, stronger effect = lower value 1.02 | S. cerevisiae deletion strains, locus YKR091W, strain srl3, stronger effect = lower value 1.01 | S. cerevisiae deletion strains, locus YLL001W, strain dnm1, stronger effect = lower value 0.998 | S. cerevisiae deletion strains, locus YLL026W, stronger effect = lower value 1.02 | S. cerevisiae deletion strains, locus YLL041C, strain sdh2, stronger effect = lower value 1.01 | S. cerevisiae deletion strains, locus YLR027C, strain aat2, stronger effect = lower value 1.01 | S. cerevisiae deletion strains, locus YLR039C, strain RIC1, stronger effect = lower value 0.742 | S. cerevisiae deletion strains, locus YLR058C, strain SHM2, stronger effect = lower value 0.984 | S. cerevisiae deletion strains, locus YLR102C, strain apc9, stronger effect = lower value 0.986 | S. cerevisiae deletion strains, locus YLR113W, strain HOG1, stronger effect = lower value 0.974 | S. cerevisiae deletion strains, locus YLR221C, strain rsa3, stronger effect = lower value 0.989 | S. cerevisiae deletion strains, locus YLR258W, strain gsy2, stronger effect = lower value 1.02 | S. cerevisiae deletion strains, locus YLR262C, strain YPT6 (second series), stronger effect = lower value 1.04 | S. cerevisiae deletion strains, locus YLR262C, strain YPT6, stronger effect = lower value 0.772 | S. cerevisiae deletion strains, locus YLR268W, strain sec22, stronger effect = lower value 0.978 | S. cerevisiae deletion strains, locus YLR320W, strain mms22, stronger effect = lower value 1.01 | S. cerevisiae deletion strains, locus YLR330W, strain CHS5, stronger effect = lower value 0.986 | S. cerevisiae deletion strains, locus YLR342W, strain FKS1 (second series), stronger effect = lower value 1.05 | S. cerevisiae deletion strains, locus YLR342W, strain FKS1, stronger effect = lower value 1.03 | S. cerevisiae deletion strains, locus YLR357W, strain rsc2, stronger effect = lower value 1.02 | S. cerevisiae deletion strains, locus YLR370C, strain arc18, stronger effect = lower value 1.01 | S. cerevisiae deletion strains, locus YLR371W, strain rom2, stronger effect = lower value 0.999 | S. cerevisiae deletion strains, locus YLR384C, strain iki3, stronger effect = lower value 1.01 | S. cerevisiae deletion strains, locus YLR418C, strain cdc73, stronger effect = lower value 1.08 | S. cerevisiae deletion strains, locus YML016C, strain PPZ1, stronger effect = lower value 0.975 | S. cerevisiae deletion strains, locus YML032C, strain rad52, stronger effect = lower value 0.971 | S. cerevisiae deletion strains, locus YML120C, strain ndi1, stronger effect = lower value 1.02 | S. cerevisiae deletion strains, locus YML124C, strain tub3, stronger effect = lower value 0.972 | S. cerevisiae deletion strains, locus YMR058W, strain fet3, stronger effect = lower value 1.03 | S. cerevisiae deletion strains, locus YMR078C, strain ctf18, stronger effect = lower value 0.986 | S. cerevisiae deletion strains, locus YMR125W, strain sto1, stronger effect = lower value 1.01 | S. cerevisiae deletion strains, locus YMR129W, stronger effect = lower value 1.01 | S. cerevisiae deletion strains, locus YMR205C, strain PFK2, stronger effect = lower value 1.02 | S. cerevisiae deletion strains, locus YMR223W, strain ubp8, stronger effect = lower value 0.98 | S. cerevisiae deletion strains, locus YMR231W, strain pep5, stronger effect = lower value 1.03 | S. cerevisiae deletion strains, locus YMR307W, strain GAS1, stronger effect = lower value 0.876 | S. cerevisiae deletion strains, locus YNL067W, strain RPL9B, stronger effect = lower value 1.04 | S. cerevisiae deletion strains, locus YNL071W, strain lat1, stronger effect = lower value 1.02 | S. cerevisiae deletion strains, locus YNL153C, strain GIM3, stronger effect = lower value 0.998 | S. cerevisiae deletion strains, locus YNL183C, strain NPR1, stronger effect = lower value 0.955 | S. cerevisiae deletion strains, locus YNL209W, strain ssb2, stronger effect = lower value 1.02 | S. cerevisiae deletion strains, locus YNL233W, strain BNI4, stronger effect = lower value 1.03 | S. cerevisiae deletion strains, locus YNL248C, strain rpa49, stronger effect = lower value 0.998 | S. cerevisiae deletion strains, locus YNL250W, strain rad50, stronger effect = lower value 0.937 | S. cerevisiae deletion strains, locus YNL271C, strain bni1, stronger effect = lower value 0.936 | S. cerevisiae deletion strains, locus YNL307C, strain MCK1, stronger effect = lower value 1.01 | S. cerevisiae deletion strains, locus YNL322C, strain KRE1 (second series), stronger effect = lower value 1.02 | S. cerevisiae deletion strains, locus YNR049C, strain mso1, stronger effect = lower value 1.03 | S. cerevisiae deletion strains, locus YNR052C, strain pop2, stronger effect = lower value 0.974 | S. cerevisiae deletion strains, locus YOL006C, strain TOP1, stronger effect = lower value 1.14 | S. cerevisiae deletion strains, locus YOL012C, strain htz1 0.778 | S. cerevisiae deletion strains, locus YOL147C, strain pex11, stronger effect = lower value 0.98 | S. cerevisiae deletion strains, locus YOR001W, strain rrp6, stronger effect = lower value 1.01 | S. cerevisiae deletion strains, locus YOR061W, strain CKA2, stronger effect = lower value 0.972 | S. cerevisiae deletion strains, locus YOR069W, strain VPS5, stronger effect = lower value 0.984 | S. cerevisiae deletion strains, locus YOR070C, strain gyp1, stronger effect = lower value 1.01 | S. cerevisiae deletion strains, locus YOR080W, strain dia2, stronger effect = lower value 1.03 | S. cerevisiae deletion strains, locus YOR083W, strain WHI5, stronger effect = lower value 0.988 | S. cerevisiae deletion strains, locus YOR106W, strain vam3, stronger effect = lower value 1.01 | S. cerevisiae deletion strains, locus YOR136W, strain idh2, stronger effect = lower value 1.01 | S. cerevisiae deletion strains, locus YOR144C, strain elg1, stronger effect = lower value 0.968 | S. cerevisiae deletion strains, locus YOR184W, strain ser1, stronger effect = lower value 0.998 | S. cerevisiae deletion strains, locus YOR231W, strain MKK1, stronger effect = lower value 0.997 | S. cerevisiae deletion strains, locus YOR265W, strain rbl2, stronger effect = lower value 1.02 | S. cerevisiae deletion strains, locus YOR270C, strain vph1, stronger effect = lower value 1.02 | S. cerevisiae deletion strains, locus YOR290C, strain snf2, stronger effect = lower value 1 | S. cerevisiae deletion strains, locus YOR316C, strain cot1, stronger effect = lower value 0.982 | S. cerevisiae deletion strains, locus YPL051W, strain arl3, stronger effect = lower value 1.01 | S. cerevisiae deletion strains, locus YPL055C, strain LGE1, stronger effect = lower value 1 | S. cerevisiae deletion strains, locus YPL078C, strain atp4, stronger effect = lower value 1.01 | S. cerevisiae deletion strains, locus YPL106C, strain sse1, stronger effect = lower value 1.02 | S. cerevisiae deletion strains, locus YPL240C, strain hsp82, stronger effect = lower value 1.02 | S. cerevisiae deletion strains, locus YPL241C, strain CIN2, stronger effect = lower value 0.981 | S. cerevisiae deletion strains, locus YPL256C, strain CLN2, stronger effect = lower value 0.982 | S. cerevisiae deletion strains, locus YPR119W, strain clb2, stronger effect = lower value 0.973 | S. cerevisiae deletion strains, locus YPR163C, strain tif3, stronger effect = lower value 0.992 | S. cerevisiae deletion strains, locus YPR167C, strain met16, stronger effect = lower value 0.972 | S. cerevisiae deletion strains, strain wtn01, stronger effect = lower value 0.967 | S. cerevisiae strains, strain wild type, stronger effect = lower value 0.953
active: S. cerevisiae deletion strains, locus YKL068W, stronger effect = lower value 0.936 | S. cerevisiae deletion strains, locus YNL298W, strain CLA4, stronger effect = lower value 0.897 | S. cerevisiae deletion strains, locus YPR141C, strain kar3, stronger effect = lower value 0.911

Reference: PubChem BioAssay AID1159580 (chemical genetic matrix, 2015)
